Shown are actives, neighbours in structure and some others; about 1.8% of the full set was active somewhere.
EWS-Fli block – inhibitors of EWS/Fli oncoprotein transcriptional activity | A673 NR0B1-luciferase reporter, viability-normalised | inhibition, % at 12.6 µM | 0.67% of 350,000 active | AID 651661;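 active means mean inhibition of at least 50% after viability correction, with every replicate also passing that limit; inconclusive means mean reaches 50% but only one of two replicates passes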;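 further: firefly luciferase signal divided by Alamar Blue viability fluorescence both relative to DMSO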
PAX8 inh HTS – PAX8 transcriptional activity inhibition; RMG-I TPO-luciferase reporter, SteadyGlo, 24 h; inhibition, % at 12.6 µM; 1.2% of 360,000 active;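 active means mean replicate inhibition at least 60% with every replicate also reaching 60%; inconclusive means only one of the two criteria is met; inactive means mean below 60% and not all replicates reaching 60%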;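 further: luciferase light reporting Pax8 driven TPO promoter activity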
LGR2 inh – blocks bursicon-induced cAMP signaling via Drosophila LGR2; inhibition, % at 9.99 µM; 0.35% of 380,000 active; AID 720647; HEK293 LGR2, CRE-luciferase, bursicon-stimulated, 4 h;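 active means drop in luminescence signal, shown as inhibition above about 50% in the replicate tests, limit read from the data, passing the limit was not always enough; inconclusive means probably only some replicates passing the limit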;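 further: agonist challenge used bursicon conditioned medium at about half maximal strength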
CFTR F508del cor – correctors of CFTR F508del function in bronchial epithelial cells. CFBE cells, YFP halide quenching; stimulated with forskolin plus potentiator P3; % fluorescence drop versus neutral controls. activity (quench increase), % at 7.58 µM. AID 720511. 0.36% of 350,000 active;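 active means mean added fluorescence quench of at least 8% versus neutral control, with both replicates also reaching 8%; inconclusive means only one of the mean or replicate conditions met; inactive means mean below 8% and not both replicates reaching 8%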;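 further: cells transiently co-express mutant CFTR-F508del with the halide-sensitive YFP; corrector assay measuring rescue of mutant channel to the surface after 24 h compound exposure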
Numbers stand for hits; 0 = inactive; ? = inconclusive; - = not tested or not shown; ! = a repeat was not active.

SMILES	EWS-Fli block	PAX8 inh HTS	LGR2 inh	CFTR F508del cor
C[C@@H]1CN([C@H](C)CO)C(=O)c2cc(-c3cccc(C#N)c3)cnc2O[C@H]1CN(C)Cc1cncnc1	0	-	0	0
COCCSc1nnc(NC(=O)CCS(=O)(=O)c2ccccc2)s1	0	80	0	0
O=C(C[C@@H]1CC[C@@H]2[C@H](COC[C@@H](O)CN2Cc2ccc(Oc3ccccc3)cc2)O1)N1CCc2ccccc2C1	0	0	0	0
COc1cc(Nc2ncc3c(n2)CCN(C(=O)Nc2ccc(C(C)C)cc2)C3)cc(OC)c1OC	0	65	0	0
O=c1c(O)c(-c2cccs2)oc2ccc(Cl)cc12	0	-	0	53
c1ccc(-c2ncc3c(ccc4ccccc43)n2)cc1	-	0	81	-
C[C@@H]1CN([C@@H](C)CO)C(=O)c2cc(NC(=O)CCC(F)(F)F)ccc2O[C@@H](C)CCCCO[C@H]1CN(C)Cc1ccc(Cl)c(Cl)c1	0	0	0	0
CCCC(=O)NC1CCc2cc(OC)c(OC)c(OC)c2-c2ccc(OC)c(=O)cc21 (configuration not stated)	0	78	0	0
O=C(C[C@@H]1CC[C@H](NC(=O)CCN2CCCCC2)[C@@H](CO)O1)Nc1ccccc1	0	0	0	0
O=C(Nc1ccc(N2CCOCC2)c(S(=O)(=O)Nc2ccccc2Cl)c1)c1ccccc1	0	0	0	0
CC(C)(C)OC(=O)NCCc1onc(-c2ccc([N+](=O)[O-])cc2)c1C(=O)O	0	0	0	0
C/C(=N\NC(=S)Nc1cccc(C)c1)c1ccccc1	-	0	-	-
O=[N+]([O-])c1ccc(N=Nc2ncc[nH]2)cc1	63	74	0	0
Cc1ccc(S(=O)(=O)CCC(=O)Nc2sccc2C(N)=O)cc1	0	0	0	0
Cc1onc(C(=O)N2CCN(Cc3ccccc3)CC2)c1[N+](=O)[O-]	0	0	0	0
C[C@@H]1CCCCO[C@H](CN(C)C(=O)Nc2ccc(F)cc2)[C@@H](C)CN([C@@H](C)CO)C(=O)c2cc(NC(=O)NC3CCCCC3)ccc2O1	0	66	0	0
C[C@@H]1CCCCO[C@H](CN(C)Cc2ccncc2)[C@H](C)CN([C@@H](C)CO)C(=O)c2cc(NC(=O)Nc3ccc(C(F)(F)F)cc3)ccc2O1	0	92	0	0
C[C@@H]1CN([C@H](C)CO)C(=O)Cc2cc(NC(=O)Nc3ccc(C(F)(F)F)cc3)ccc2O[C@@H]1CN(C)S(=O)(=O)c1ccc(F)cc1	0	0	0	0
Cc1ccn2cc(-c3ccc(Br)cc3)nc2c1	62	0	59	0
C[C@@H]1CN([C@@H](C)CO)C(=O)c2cc(N(C)C)ccc2O[C@@H]1CN(C)Cc1ccc(Oc2ccccc2)cc1	0	84	0	0
COc1ccc(S(=O)(=O)N(C)C[C@@H]2OCCCC[C@H](C)Oc3ccc(NS(=O)(=O)c4ccc(Cl)cc4)cc3C(=O)N([C@H](C)CO)C[C@@H]2C)cc1	0	78.8	0	0
CC(C)NC(=O)c1ccc(COc2cccc3ccccc23)o1	0	-	0	9.8
O=C(Cn1cnc2c(NCc3ccccc3)ncnc21)NCc1ccc2c(c1)OCO2	0	0	0	0
C[C@H]1CN([C@@H](C)CO)C(=O)Cc2cc(NS(=O)(=O)c3ccc(Cl)cc3)ccc2O[C@H]1CN(C)CC1CCCCC1	0	0	-	0
Fc1ccc(NC(=S)N/N=C/c2ccc(F)c(F)c2)cc1	0	0	0	0
SMILES	EWS-Fli block	PAX8 inh HTS	LGR2 inh	CFTR F508del cor
CCCCCCCOC(=O)C[N+](C)(C)CCOC1CC2CCC1(C)C2(C)C (configuration not stated)	67	0	0	0
Cc1ccccc1Cn1cnc2c(cnn2C(C)(C)C)c1=O	-	-	0	-
Cc1ccc2cccc(NS(=O)(=O)c3ccccc3)c2n1	0	96.2	0	0
Oc1ccc(C[C@H]2CNC(=S)N2CC2CCCN2C[C@H](Cc2ccccc2)N2C[C@H](Cc3ccc(O)cc3)N(CC3CCCCC3)C2=S)cc1 (some centres not stated)	0	77.0	0	0
COc1cc(NC(=O)c2cc3ccccc3cc2O)c(OC)cc1Cl	0	72	0	0
CC(C)Cc1nnc(NC(=O)CCS(=O)(=O)c2ccc(Cl)cc2)s1	-	71	0	0
C[C@@H]1CCCCO[C@@H](CN(C)Cc2ccc(Cl)c(Cl)c2)[C@@H](C)CN([C@H](C)CO)C(=O)c2cc(NC(=O)CCC(F)(F)F)ccc2O1	0	67!	0	0
COC(=O)C1C=CC(OC2OC(COC(C)=O)C(OC(C)=O)C(OC(C)=O)C2OC(C)=O)n2c(=O)n(-c3ccccc3)c(=O)n21 (configuration not stated)	0	101.2	?	0
O=C(c1cc([N+](=O)[O-])ccc1Cl)N1CCN(c2ccc([N+](=O)[O-])cc2)CC1	0	69.7	0	0
Cc1cccc(C(=O)O/N=C(\N)c2ccccn2)c1	77	84	100	0
Cn1c2c(c(=O)n(C)c1=O)C(C(F)(F)F)(C(F)(F)F)N=C(c1ccccc1Cl)N2	-	0	-	-
CN(C)C(=O)c1ccc(-c2ccc([C@H]3[C@@H](C#N)N(C(=O)C4CC4)[C@@H]3CO)cc2)cc1	0	0	0	0
C[C@@H]1CN([C@H](C)CO)C(=O)c2cccc(NC(=O)Nc3cccc4ccccc34)c2O[C@H]1CN(C)S(=O)(=O)c1cccs1	0	-	0	0
CC1CCN(c2ccccc2NC(=O)c2ccc([N+](=O)[O-])o2)CC1	0	0	0	0
C[C@@H]1CN([C@@H](C)CO)S(=O)(=O)c2ccc(C3=CCCCC3)cc2O[C@H]1CN(C)C(=O)C1CC1	0	-	0	0
COc1cc(OC)cc(C(=O)NN(CCC#N)C2=NS(=O)(=O)c3ccccc32)c1	0	0	0	0
COc1ccc(S(=O)(=O)Nc2ccc3c(c2)CC(=O)N([C@@H](C)CO)C[C@@H](C)[C@H](CN(C)Cc2ccc(C(F)(F)F)cc2)O3)cc1	0	110.7	0	0
CCOC(=O)N1CCC(C(=O)Nc2ccc(OCC)cc2)CC1	0	0	0	9.8
COC(CNC(=O)CN1C(=O)COc2ccc(S(=O)(=O)N3CCOCC3)cc21)OC	-	0	0	0
CO[C@@H]1CN(C)C(=O)c2ccc(NC(=O)c3ccc4c(c3)OCO4)cc2OC[C@H](C)NC[C@H]1C	0	0	0	0
C[C@H](NC(=O)C[C@@H]1CC[C@H]2[C@@H](COC[C@@H](O)CN2C)O1)c1ccccc1	0	0	0	0
O=C(CN1C(=O)NC2(CCCCCCC2)C1=O)Nc1ccc(OC(F)F)cc1	0	0	0	0
O=C(C[C@H]1CC[C@H]2[C@@H](COC[C@@H](O)CN2S(=O)(=O)c2cccc(F)c2)O1)Nc1ccc(-c2ccccc2)cc1	0	0	0	0
CC(C)(C)n1ncc2c(=O)n(CC(=O)OCc3ccccc3)cnc21	-	-	93	-

Screens: PubChem BioAssay, Broad Institute
